# Data: PubChem BioAssay
# Active and inactive are the calls of the source.
# Legend:
# [1] = E. coli DRC41 culture turbidity changes, primary screen, E. coli filamentation inducer project, strain DRC41, OD650, 48 h (AID 1152);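 further: E. coli MC1000 strain DRC41 lacking acrAB efflux pump and sulA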; settings: E. coli DRC41 (acrAB sulA), higher = more signal, called active from +8 up or from −8 down
# [2] = small-molecule binders of probe aLefty1, primary screen, biochemical, small-molecule microarray, 635/667 nm fluorescence (AID 1153); settings: higher = more signal;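 further: score merges spot fluorescence with signal-to-noise ratio from the scanned slide images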
# [3] = PSAC antagonists in infected red cells, primary screen, cell-based, P. falciparum Indochina, OD700, 1 h (AID 1154); settings: P. falciparum Indochina infected RBC osmotic lysis, higher = more signal, called active from +8 up or from −8 down
# [4] = PSAC antagonists in infected red cells, primary screen, cell-based, P. falciparum Indochina, OD700, 2 h (AID 1155);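 further: lysis reports solute entry through the parasite surface anion channel PSAC; channel blockers reduce lysis of infected cells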; settings: P. falciparum Indochina infected erythrocytes, osmotic lysis OD700; higher = more signal, called active from +8 up or from −8 down
# [5] = osmotic lysis modulators in infected erythrocytes, primary screen, PSAC antagonist project, cell-based, P. falciparum Indochina, OD700, 3 h (AID 1156); settings: higher = more signal, called active from +8 up or from −8 down
# [6] = PSAC antagonists in infected red cells, primary screen, cell-based, P. falciparum Indochina, OD700, 18 h (AID 1157); settings: P. falciparum Indochina infected erythrocytes, osmotic lysis OD700, 18 h; higher = more signal, called active from +8 up or from −8 down
# [7] = modulators of S6 phosphorylation in cells, primary screen, cell-based, A549, cytoblot, luminescence, serum-stimulated (AID 1158); settings: A549 phospho-S6 cytoblot, 5 h, higher = more signal;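 further: serum-stimulated A549 lung adenocarcinoma cells; signal is phosphorylated S6 detected by cytoblot immunostaining with HRP secondary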
# [8] = biological target: NADPH oxidase 2 (Homo sapiens) (UniProt P04839); assay: NOX2-dependent H2O2 signal modulators, primary screen, NOX inhibitor project, cell-based, HEK293-NOX2, PMA-stimulated, Amplex Red fluorescence (AID 1159); settings: 45 min, higher = more signal, called active from +8 up or from −8 down; further: test concentration not given here
# [9] = biological target: NADPH oxidase 4 (Homo sapiens) (UniProt Q9NPH5); assay: NOX4-dependent H2O2 signal modulators, primary screen, NOX inhibitor project, cell-based, HEK293-NOX4, tetracycline-induced, Amplex Red fluorescence (AID 1160); settings: 45 min, higher = more signal, called active from +8 up or from −8 down
# [10] = biological target: NADPH oxidase 5 (Homo sapiens) (UniProt Q96PH1); assay: NOX5-dependent H2O2 signal modulators, primary screen, NOX inhibitor project, cell-based, HEK293-NOX5, Amplex Red fluorescence (AID 1161); settings: HEK293-NOX5, ionomycin, 45 min, higher = more signal
# Sequence of NADPH oxidase 5 (Homo sapiens) (Q96PH1 whole entry, looked up): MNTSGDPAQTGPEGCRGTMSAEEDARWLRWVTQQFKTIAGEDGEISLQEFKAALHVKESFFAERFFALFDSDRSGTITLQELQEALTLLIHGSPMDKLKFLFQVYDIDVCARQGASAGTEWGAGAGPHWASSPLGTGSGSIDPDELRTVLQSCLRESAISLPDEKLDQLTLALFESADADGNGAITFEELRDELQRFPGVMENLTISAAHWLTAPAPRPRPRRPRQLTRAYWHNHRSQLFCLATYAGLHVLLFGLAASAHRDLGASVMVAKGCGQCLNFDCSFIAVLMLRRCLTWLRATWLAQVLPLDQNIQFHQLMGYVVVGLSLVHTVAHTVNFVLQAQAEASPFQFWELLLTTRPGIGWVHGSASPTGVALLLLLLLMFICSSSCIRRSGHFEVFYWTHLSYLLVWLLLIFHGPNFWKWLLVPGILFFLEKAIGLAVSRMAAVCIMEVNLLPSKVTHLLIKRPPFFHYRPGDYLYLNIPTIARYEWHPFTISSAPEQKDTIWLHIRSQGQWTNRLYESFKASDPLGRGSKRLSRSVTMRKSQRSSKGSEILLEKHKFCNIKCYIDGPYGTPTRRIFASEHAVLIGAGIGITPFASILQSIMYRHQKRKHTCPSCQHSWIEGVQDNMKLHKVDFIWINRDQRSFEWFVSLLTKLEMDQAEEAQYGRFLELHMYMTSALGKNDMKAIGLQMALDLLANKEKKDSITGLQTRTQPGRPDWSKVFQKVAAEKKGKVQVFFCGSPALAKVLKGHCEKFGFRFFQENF
# Sequence of NADPH oxidase 4 (Homo sapiens) (Q9NPH5 whole entry, looked up): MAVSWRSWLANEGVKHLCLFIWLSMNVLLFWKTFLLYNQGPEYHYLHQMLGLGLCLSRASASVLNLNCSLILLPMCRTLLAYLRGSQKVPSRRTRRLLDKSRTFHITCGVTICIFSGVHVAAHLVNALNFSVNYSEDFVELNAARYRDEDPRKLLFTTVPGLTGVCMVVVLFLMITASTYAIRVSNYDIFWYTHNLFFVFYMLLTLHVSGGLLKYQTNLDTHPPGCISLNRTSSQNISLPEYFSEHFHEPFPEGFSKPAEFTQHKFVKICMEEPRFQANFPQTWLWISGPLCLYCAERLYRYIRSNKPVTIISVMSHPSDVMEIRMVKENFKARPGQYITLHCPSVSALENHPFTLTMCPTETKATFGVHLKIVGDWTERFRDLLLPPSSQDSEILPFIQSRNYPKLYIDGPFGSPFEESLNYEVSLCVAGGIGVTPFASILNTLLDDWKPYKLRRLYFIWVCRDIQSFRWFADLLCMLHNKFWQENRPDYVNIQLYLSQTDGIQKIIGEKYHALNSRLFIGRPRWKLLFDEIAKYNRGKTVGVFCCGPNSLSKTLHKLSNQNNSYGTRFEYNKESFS
# Sequence of NADPH oxidase 2 (Homo sapiens) (P04839 whole entry, looked up): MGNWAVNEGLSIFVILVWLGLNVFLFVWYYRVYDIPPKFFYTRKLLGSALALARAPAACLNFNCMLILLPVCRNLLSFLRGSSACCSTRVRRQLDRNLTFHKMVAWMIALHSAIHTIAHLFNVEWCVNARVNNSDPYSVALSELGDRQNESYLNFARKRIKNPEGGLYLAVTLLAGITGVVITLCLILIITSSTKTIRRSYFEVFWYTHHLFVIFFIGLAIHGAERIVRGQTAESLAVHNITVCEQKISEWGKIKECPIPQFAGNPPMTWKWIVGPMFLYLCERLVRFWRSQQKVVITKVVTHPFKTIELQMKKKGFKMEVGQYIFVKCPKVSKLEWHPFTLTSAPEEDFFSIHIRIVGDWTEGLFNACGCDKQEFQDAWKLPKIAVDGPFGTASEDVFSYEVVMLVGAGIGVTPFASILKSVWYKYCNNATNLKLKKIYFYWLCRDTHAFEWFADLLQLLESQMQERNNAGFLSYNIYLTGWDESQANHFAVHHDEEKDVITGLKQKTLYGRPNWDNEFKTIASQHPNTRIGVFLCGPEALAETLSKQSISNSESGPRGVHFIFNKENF
SMILES,z-score [1],composite z-score [2],z-score [3],z-score [4],z-score [5],z-score [6],z-score [7],z-score [8],z-score [9],z-score [10]
C=CC1c2cc(O)c(OC)cc2CCN1Cc1cc2c(cc1Br)OCO2 (stereo not given),-1.93 (inactive),0.274,15.1 (active),3.15 (inactive),1.57 (inactive),1.01 (inactive),0.0469,-6.22 (inactive),-3.87 (inactive),-4.16
C=CCOC(=O)[C@H]1[C@@H]2C(=O)O[C@@H](c3ccccc3)[C@@H](c3ccccc3)N2[C@@H](c2ccc(OCCOC(=O)[C@H]3C[C@H]4C(=O)N[C@@H](CC(C)C)C(=O)N4[C@H]3c3cccc(OCCO)c3)cc2)[C@]12C(=O)Nc1ccc(I)cc12,-0.811 (inactive),-0.33,2.5 (inactive),1.3 (inactive),0.844 (inactive),0.963 (inactive),0.547,1.35 (inactive),1.6 (inactive),1.14
COC(=O)[C@@]1(Cc2ccc(F)cc2)[C@H]2c3cc(C(=O)N(C)C)n(Cc4cc(F)cc5c4OCOC5)c3C[C@H]2CN1C(=O)c1ccccc1,-0.62 (inactive),0.487,5.56 (inactive),0.0161 (inactive),0.366 (inactive),-1.27 (inactive),1.16,-0.508 (inactive),0.966 (inactive),-3.94
CCOC(=O)C[C@H]1[C@H](OC(=O)Cc2ccc3c(c2)OCO3)[C@@H](NC(=O)CC(C)C)c2cc(OCCCO)ccc2N1C(=O)Cc1ccc(OC)cc1,2.26 (inactive),-0.145,6.25 (inactive),-0.537 (inactive),-1.07 (inactive),-1.3 (inactive),1.72,0.163 (inactive),0.781 (inactive),1.15
C=C[C@@H](COC(C)=O)N(C(=O)OC(C)(C)C)S(=O)(=O)c1ccc(Br)cc1,0.336 (inactive),-0.105,0.478 (inactive),-0.145 (inactive),0.14 (inactive),0.0566 (inactive),-0.178,-1.47 (inactive),-0.744 (inactive),-1.23
CC1=C([C@H](O)CCc2ccccc2)[C@H](CO)[C@@H]2C(=O)N(C)C(=O)[C@@H]2C1,1.13 (inactive),0.184,4.81 (inactive),0.403 (inactive),-0.0722 (inactive),-0.0393 (inactive),-0.167,-1.36 (inactive),0.412 (inactive),0.0196
COc1cc2c(cc1O)C(C)N(Cc1ccc([N+](=O)[O-])o1)CC2 (stereo not given),-0.984 (inactive),0.245,18.3 (active),2.09 (inactive),0.831 (inactive),0.424 (inactive),-0.31,-4.17 (inactive),-2.17 (inactive),-3.28
C[N+](C)(C)CCCCCCNC(=O)[C@H]1C[C@H]2C(=O)NCC(=O)N2[C@H]1c1ccc(O)cc1,0.16 (inactive),-0.455,1.76 (inactive),0.682 (inactive),-1.2 (inactive),-0.0189 (inactive),-0.217,0.446 (inactive),0.256 (inactive),0.328
O=C1O[C@H](c2ccccc2)[C@H](c2ccccc2)N2[C@H]1[C@@H](C(=O)NC[C@H](O)c1ccccc1)[C@]1(C(=O)Nc3ccc(C#CCCO)cc31)[C@H]2c1ccc(OCCO)cc1,0.0129 (inactive),0.138,3.5 (inactive),1.19 (inactive),0.123 (inactive),0.663 (inactive),-0.268,1.16 (inactive),0.861 (inactive),0.275
COCCCNC(=O)[C@]1(CCS(=O)(=O)c2ccccc2)N=C(c2ccc(OCCCO)cc2)O[C@@H]1c1ccccc1CN=[N+]=[N-],0.704 (inactive),1.35,24.6 (active),10.3 (active),1.41 (inactive),1.8 (inactive),-0.377,0.826 (inactive),1.78 (inactive),1.97
COc1cc2c(cc1OC)CN(C(=O)[C@@H]1[C@H]3C(=O)O[C@H](c4ccccc4)[C@H](c4ccccc4)N3[C@H](c3ccc(OCCO)cc3)[C@@]13C(=O)Nc1ccc(C#CC4(O)CCCCCC4)cc13)CC2,3.13 (inactive),0.246,4.33 (inactive),1.05 (inactive),0.785 (inactive),-1.27 (inactive),2.48,0.737 (inactive),0.802 (inactive),1.82
C=CCOC(=O)[C@H]1[C@@H]2C(=O)O[C@@H](c3ccccc3)[C@@H](c3ccccc3)N2[C@@H](c2ccc(OCCOC(=O)[C@@H]3C[C@@H]4C(=O)N5CCC[C@H]5C(=O)N4[C@@H]3c3ccc(O)cc3)cc2)[C@]12C(=O)Nc1ccc(I)cc12,-0.695 (inactive),0.293,1.81 (inactive),1.74 (inactive),0.836 (inactive),0.889 (inactive),-0.597,1.47 (inactive),0.482 (inactive),0.186
CN1C(=O)C2C=CC(C(O)c3ccc(F)cc3)N(Nc3ccccc3)C2C1=O (stereo not given),-1.69 (inactive),0.0711,1.24 (inactive),1.05 (inactive),1.45 (inactive),0.582 (inactive),-0.85,-1.41 (inactive),-3.79 (inactive),-3.17
C=CC[C@]1(C(=O)NCCN2CCOCC2)N=C(c2ccc(OCCCO)cc2)O[C@H]1c1ccccc1CN=[N+]=[N-],1.33 (inactive),-0.264,18.6 (active),1.83 (inactive),2.57 (inactive),0.79 (inactive),0.202,2.07 (inactive),1.16 (inactive),-0.426
CCCCCCCCCCC(O)C1C=CC2C(=O)N(C)C(=O)C2N1Nc1ccc([N+](=O)[O-])cc1[N+](=O)[O-] (stereo not given),-1.97 (inactive),0.407,13.8 (active),4.31 (inactive),-0.607 (inactive),2.59 (inactive),-0.506,0.402 (inactive),0.328 (inactive),-0.414
O=C1O[C@H](c2ccccc2)[C@H](c2ccccc2)N2[C@H]1[C@@H](C(=O)N1CCN(c3ncccn3)CC1)[C@]1(C(=O)Nc3ccc(C#CC4(O)CCCCCC4)cc31)[C@H]2c1ccc(OCCO)cc1,-0.735 (inactive),1.66,8.14 (active),2.41 (inactive),1.76 (inactive),1.33 (inactive),-0.274,1.28 (inactive),1.11 (inactive),1.35
O=C(CS)NCCCCCNC(=O)[C@@H]1C[C@@H]2C(=O)N3CCC[C@H]3C(=O)N2[C@@H]1c1cccc(OCCO)c1,-1.26 (inactive),-0.781,2.76 (inactive),0.465 (inactive),-0.87 (inactive),0.277 (inactive),-0.645,1.97 (inactive),0.231 (inactive),-0.232
COC(=O)[C@@]1(Cc2ccccc2)[C@H]2c3cc(C(=O)N(C)C)n(CCc4ccc(O)c(OC)c4)c3C[C@H]2CN1C(=O)c1ccccc1,-0.873 (inactive),1.11,0.318 (inactive),0.277 (inactive),-0.692 (inactive),0.667 (inactive),-0.565,0.0564 (inactive),-0.485 (inactive),-0.207
COC(=O)[C@@]1(Cc2ccc(OC)cc2)[C@H]2c3cc(C(=O)N4CCCC4)n(Cc4cccc5ccccc45)c3C[C@H]2CN1C(=O)c1ccccc1,-0.492 (inactive),0.258,3.9 (inactive),0.408 (inactive),1.48 (inactive),0.983 (inactive),0.0019,0.208 (inactive),1.74 (inactive),-1.45
COCCOC(=O)N1C(=O)[C@@]2(c3cc(C#CC4=CCCCC4)ccc31)[C@H](c1ccccc1OCCO)N1[C@H](c3ccccc3)[C@H](c3ccccc3)OC(=O)[C@H]1[C@@H]2C(=O)N1CCCCCCC1,-1.05 (inactive),-0.999,-0.606 (inactive),1.1 (inactive),-0.56 (inactive),0.442 (inactive),-0.56,0.962 (inactive),-1.22 (inactive),0.545
CN1C(=O)C2C=CC(C(O)c3ccccn3)N(N(c3ccccc3)c3ccccc3)C2C1=O (stereo not given),-1.06 (inactive),0.0774,1.5 (inactive),1.14 (inactive),0.303 (inactive),1.05 (inactive),-0.618,-0.486 (inactive),-1.94 (inactive),-2.33
COc1ccc(CCNC(=O)[C@@H]2c3ccccc3C(=O)N(Cc3cc(C(F)(F)F)cc(C(F)(F)F)c3)[C@H]2c2ccc(CO)cc2)cc1,0.0073 (inactive),0.108,4.55 (inactive),0.383 (inactive),0.767 (inactive),0.233 (inactive),0.154,-1.75 (inactive),0.194 (inactive),-0.077
CC1CC/C=C\[C@H]2OC34C=CCN(C(C)C)C(=O)[C@H]3N(CCCCCCO)C(=O)[C@@H]4C2C(=O)O1 (stereo not given in full),3.07 (inactive),-0.45,0.719 (inactive),0.259 (inactive),-0.987 (inactive),-0.751 (inactive),1.26,0.882 (inactive),0.119 (inactive),2.1
CCOC(=O)C1=CC[C@@H](c2ccccc2C(F)(F)F)N(S(=O)(=O)c2ccc(C)cc2)[C@H]1c1ccc(C#N)cc1,-0.53 (inactive),0.165,0.873 (inactive),1.65 (inactive),0.341 (inactive),0.876 (inactive),-0.669,0.823 (inactive),0.699 (inactive),0.102
CC[C@H]1C2=C3C(CC[C@H]4C(OCc5ccc(F)cc5C(F)(F)F)OC[C@](C)([C@@H]34)N(C(=O)OC(C)(C)C)C2)C(COC)C1COC (stereo not given in full),-1.22 (inactive),0.409,-0.0734 (inactive),-0.0681 (inactive),0.337 (inactive),0.297 (inactive),-0.371,-0.67 (inactive),-1.45 (inactive),-1.54
